The campaign covered roughly 5,500 compounds. About 2,000 (36%) were called active. Another 18% or so got no clear call; they are omitted. Rule as the data show it: active = normalized growth mostly below about 0.91 (no sharp cut-off); inconclusive = no clear call, values can overlap the other calls; inactive = mostly above about 0.92. This is one part of the list.
Assay: chemical genetic growth profiling, strain panel (AID 1159580);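 also: tested at 20 µM; growth read once vehicle control cultures reached saturation at 30 °C; 1 = growth at the plate median or of vehicle wells; lower values mean less growth of the strain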
Details: S. cerevisiae deletion strains, growth OD

Measured: normalized growth

COc1cc(OC)c2c(c1)OC(c1ccc(OC)c(OC)c1)C(O)C2 (centres undefined)
inactive: locus YBR021W, strain FUR4, hits give low values 1.04 | locus YBR229C, strain ROT2, hits give low values 1.01 | locus YCL029C, strain bik1, hits give low values 1.03 | locus YDL035C, strain GPR1, hits give low values 1.08 | locus YDL074C, strain BRE1, hits give low values 1.11 | locus YDL101C, strain DUN1, hits give low values 1.02 | locus YDL185W, strain tfp1, hits give low values 1.03 | locus YDL192W, strain arf1, hits give low values 1.02 | locus YDR101C, strain arx1, hits give low values 0.991 | locus YDR162C, strain NBP2, hits give low values 1.04 | locus YDR318W, strain mcm21, hits give low values 1.03 | locus YDR388W, hits give low values 1 | locus YDR502C, strain sam2, hits give low values 1.03 | locus YER110C, hits give low values 1.01 | locus YER155C, strain BEM2, hits give low values 0.999 | locus YER167W, strain BCK2, hits give low values 1 | locus YGL078C, strain dbp3, hits give low values 1.03 | locus YGL086W, strain mad1, hits give low values 1.02 | locus YGL248W, strain PDE1, hits give low values 1.06 | locus YGR078C, strain PAC10, hits give low values 1.04 | locus YGR135W, strain pre9, hits give low values 1.05 | locus YGR252W, strain gcn5, hits give low values 1.05 | locus YHR030C, strain SLT2, hits give low values 1.02 | locus YHR079C, strain IRE1 (second series), hits give low values 1.02 | locus YHR094C, strain hxt1, hits give low values 1.01 | locus YHR129C, strain ARP1, hits give low values 1.02 | locus YHR200W, strain rpn10, hits give low values 1.04 | locus YIL066C, strain RNR3, hits give low values 1.02 | locus YIL073C, strain SPO22, hits give low values 1.16 | locus YIL125W, strain kgd1, hits give low values 1.02 | locus YIR030C, strain dcg1, hits give low values 1.02 | locus YJL095W, strain BCK1, hits give low values 1.07 | locus YJL134W, strain LCB3, hits give low values 1.01 | locus YJL168C, strain set2, hits give low values 1.01 | locus YJL187C, strain SWE1 (second series), hits give low values 1.05 | locus YJR043C, strain POL32, hits give low values 1.06 | locus YKL009W, strain mrt4, hits give low values 1.04 | locus YKL068W, hits give low values 0.998 | locus YKL085W, strain MDH1 (second series), hits give low values 1.01 | locus YKL085W, strain MDH1, hits give low values 1.01 | locus YKR001C, strain vps1, hits give low values 1.03 | locus YLR039C, strain RIC1, hits give low values 1.17 | locus YLR058C, strain SHM2, hits give low values 1.03 | locus YLR102C, strain apc9, hits give low values 1.01 | locus YLR268W, strain sec22, hits give low values 1.01 | locus YLR371W, strain rom2, hits give low values 1.05 | locus YLR418C, strain cdc73, hits give low values 1.04 | locus YML016C, strain PPZ1, hits give low values 1.01 | locus YML032C, strain rad52, hits give low values 1.02 | locus YML124C, strain tub3, hits give low values 1 | locus YMR078C, strain ctf18, hits give low values 1.02 | locus YMR223W, strain ubp8, hits give low values 1.02 | locus YMR307W, strain GAS1, hits give low values 1.22 | locus YNL067W, strain RPL9B, hits give low values 1.01 | locus YNL233W, strain BNI4, hits give low values 1.05 | locus YNL250W, strain rad50, hits give low values 1.05 | locus YNL271C, strain bni1, hits give low values 1.01 | locus YNL298W, strain CLA4, hits give low values 1.03 | locus YNL307C, strain MCK1, hits give low values 1.01 | locus YNR052C, strain pop2, hits give low values 1.05 | locus YOL012C, strain htz1 1.04 | locus YOL147C, strain pex11, hits give low values 1.03 | locus YOR061W, strain CKA2, hits give low values 1.01 | locus YOR069W, strain VPS5, hits give low values 1.02 | locus YOR136W, strain idh2, hits give low values 1.02 | locus YOR144C, strain elg1, hits give low values 1.01 | locus YOR184W, strain ser1, hits give low values 1.02 | locus YOR316C, strain cot1, hits give low values 1.03 | locus YPL241C, strain CIN2, hits give low values 1.02 | locus YPR119W, strain clb2, hits give low values 1.01 | locus YPR141C, strain kar3, hits give low values 1.02 | locus YPR163C, strain tif3, hits give low values 1.02 | locus YPR167C, strain met16, hits give low values 1.04 | strain wtn01, hits give low values 1.03

— PubChem BioAssay AID1159580 (chemical genetic matrix, 2015)
